KB-3-1 tox = KB-3-1 parental cell cytotoxicity; Potency, µM (doses to about 46.1 µM), most hits filed as cytotoxic; AID 1347075; KB-3-1 viability, CellTiter-Glo ATP luminescence, 72 h; 400,000 tested, 1.4% active; note: nearly all actives have a fitted effect of over 60% in size
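Using CellTiter-Glo luminescence, growth of non-resistant KB-3-1 adenocarcinoma cells is assessed 72 h after pin-tool compound addition at 37 °C. Normalized responses across the concentration series yield fitted curves.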
KB-V1 MDR tox = kills drug-selected multidrug resistant KB-V1 cells; KB-V1 MDR cells viability, CellTiter-Glo, 72 h; Potency, µM (series often up to 46.1 µM), actives largely listed as cytotoxic; 400,000 tested, 3.4% active; note: nearly all actives have a fitted effect of over 60% in size
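Following 72 h at 37 degrees C with compound, KB-V1 cell viability was read by CellTiter-Glo luminescence, medium being phenol-red-free DMEM plus 10% FBS; concentration-response parameters came from normalized, curve-fitted qHTS data.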
HT1080-NT tox = kills 2HG-producing HT-1080-NT fibrosarcoma cells | HT-1080-NT fibrosarcoma viability, CellTiter-Glo ATP luminescence, 48 h | Potency, µM (doses to about 46.1 µM), without a hit: at the top dose activity, negative = less viability, actives largely listed as cytotoxic | 360,000 tested, 1.6% active | AID 686970;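 note: NT is the 2HG producing partner of a matched IDH1 knockdown line; 0% = DMSO-treated cells and -100% = media-only wells without cells; nearly all actives have a fitted effect of over 55% in size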
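Compounds were tested in concentration-response format on HT-1080-NT cells for 48 hours at 37 degrees C. Cell viability came from CellTiter-Glo luminescence; curves were classified by r2, response magnitude and activity.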
TDP1 cell noCPT = qHTS for Inhibitors of human tyrosyl-DNA phosphodiesterase 1 (TDP1): qHTS in cells in absence of CPT | DT40 Tdp1-/- hTDP1 cells, no CPT, ATP luminescence, 48 h | Potency, µM (titrated, usually from 46.2 µM), inactives show at the top dose activity change, negative = growth inhibition, actives largely listed as inhibitors | 420,000 tested, 15% active | AID 686978, 2013; note: nearly all actives have a fitted effect of over 55% in size
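DT40 Tdp1-/-;hTDP1 cells, no CPT (DMSO vehicle only), 400 cells/well; compounds pin-transferred; ≥48 hr, 37 °C; CellTiter-Glo 30 min RT dark, luminescence read.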
HT1080 IDH1KD tx = kills HT-1080 cells with IDH1 knockdown | Potency, µM (doses to about 46.1 µM), for inactives: top-dose activity, negative = toxicity, usual class: cytotoxic | 360,000 tested, 2% active | HT-1080 IDH1 knockdown viability, ATP luminescence, 48 h;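 note: 0% = DMSO wells and -100% = cell-free medium wells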
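IDH1KD HT-1080 cells, 750/well, RPMI + 5% FBS; compound pinned after 2 h settling; 48 h, 37 °C; CellTiter-Glo luminescence; % activity normalised to DMSO and no-cell wells; curves fitted, classed by r2 and efficacy.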
DT40 TDP1 CPT = DT40-hTDP1 cell growth loss with CPT; chicken DT40 Tdp1-/-;hTDP1 cells + 20 nM CPT, ATP luminescence, 48 h; Potency, µM (series often up to 46.2 µM), for the others: top-dose activity change, negative = growth inhibition, most hits filed as inhibitors; 420,000 tested, 12% active; AID 686979; note: nearly all actives have a fitted effect of over 55% in size
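Chicken DT40 Tdp1-/- cells complemented with human TDP1, 400 cells/well, exposed to compounds plus 20 nM camptothecin for at least 48 h at 37 C; viability read as ATP content by CellTiter-Glo luminescence.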
An asterisk follows results filed as active; i = inactive; ? = inconclusive; · = not tested or not shown. Rows were chosen to be rich in hits. Some 19% of all compounds tested hit in one or more screens of this group. Calls come from the whole dose curve; as a rule, active = well fitted curve in the direction sought with a large enough effect; inconclusive = small, poorly fitted or top-dose-only effect, or another doubt; inactive = no such curve, though single readings can be large; an effect the other way counts as inactive or inconclusive. Unless noted, % is set by controls: 0 for no effect and ±100 for the full control effect; potency is the fitted concentration of half-maximal effect.

SMILES	KB-3-1 tox	KB-V1 MDR tox	HT1080-NT tox	TDP1 cell noCPT	HT1080 IDH1KD tx	DT40 TDP1 CPT
Cn1c(=O)c2cc(NC(=O)CCc3ccccc3)ccc2n1Cc1cccc(C(F)(F)F)c1	i	i	4.7%	13µM*	-1.6%	16.4µM*
O=C1CN(C(=O)c2c(F)cccc2Cl)C(c2ccc(F)cc2)c2cc(Br)ccc2N1 (centres undefined)	i	i	·	?	·	?
Cc1cc(C)c2[nH]c(C(=O)N3CCC(n4nccc4NC(=O)C4CC4)CC3)c(C)c2c1	·	·	1.1%	?	-19.2%	-3.6%
CN(Cc1cccc(F)c1)C(=O)CSc1nnc(C2CC2)n1C1CC1	i	i	1.3%	3.5%	9.1%	8.8%
COc1cc2c(cc1OC)C(C)N(C(=O)[C@@H](NC(=O)c1ccccc1)C(C)C)CC2 (some centres undefined)	i	i	-11.1%	29.1µM*	-4.1%	?
COc1ccccc1C(N)=S	i	i	1.0%	-8.1%	5.7%	0.5%
COc1ccc(CCN2CCCn3c2nc2c3c(=O)n(CC(C)C)c(=O)n2C)cc1OC	i	i	0.3%	13µM*	-9.7%	20.6µM*
O=C(Nc1ccccc1F)c1oc2ccccc2c1NC(=O)C12CC3CC(CC(C3)C1)C2	i	i	·	3.6%	·	-5.7%
COc1cc(C(=S)N2CCN(c3ccccc3Cl)CC2)cc(O)c1O	i	i	-22.7%	23.1µM*	?	?
COc1cccc(C#Cc2c(CO)[nH]c3ccccc23)c1	i	i	0.0%	?	14.0%	18.4µM*
CNS(=O)(=O)c1cccc(C(=O)Nc2cccc(Cl)c2)c1	i	i	-5.4%	?	-21.4%	-21.5%
CCOc1ccc(CNC(=O)c2ccc(Sc3ccc(C)cc3)c(NC(C)=O)c2)cc1	i	?	2.5%	20.6µM*	-9.9%	?
COc1ccc(-c2noc(CN(C(=O)C(C)(C)C)C(C)C)n2)cc1	i	20.6µM*	7.8%	?	9.0%	?
COc1ccc(N(Cc2cc3cccc(C)c3[nH]c2=O)S(=O)(=O)c2ccc(Cl)cc2)cc1	i	i	0.8%	23.1µM*	2.3%	?
CCO[C@@H]1OC(C(=O)NCc2nc3ccccc3[nH]2)=C[C@H](C2CC2)[C@H]1CCCO	5.17µM*	i	18.4µM*	2.91µM*	?	4.61µM*
Cc1cc(C(F)(F)F)n(-c2nc(C(=O)NN)cs2)n1	i	i	-6.6%	-9.4%	-15.8%	-10.2%
COc1cccc(NC2=C(NCCO)C(=O)c3ccccc3C2=O)c1	i	i	?	?	?	?
CCCCc1c(-c2ccc(OC)cc2)ncn1CCc1ccccc1OC	?	14.6µM*	16.4µM*	23.1µM*	16.4µM*	20.6µM*
CC(OC(=O)c1ccccc1NS(=O)(=O)c1cccc(N)c1)C(=O)N(C)Cc1ccccc1 (centres undefined)	?	3.66µM*	4.2%	23.1µM*	3.3%	?
COc1ccc(-c2onc(C)c2C)cc1S(=O)(=O)NCc1ccc(Br)cc1	?	?	·	13µM*	·	10.3µM*
Cc1nc2nc(SCC(=O)c3cccc([N+](=O)[O-])c3)[nH]c2cc1Br	?	i	-1.9%	18.4µM*	-12.3%	?
Cc1c(C)c(C)c(S(=O)(=O)n2[nH]c(=O)c(CCO)c2C)c(C)c1C	i	i	-5.6%	?	-1.4%	3.4%
CC(=O)c1ccc(Nc2nc(C(N)CCc3ccccc3)cs2)cc1 (centres undefined)	i	i	20.6µM*	16.4µM*	?	?
CC(CN(C)C)C(C)(O)Cc1ccc(Cl)cc1 (centres undefined)	·	·	·	-10.1%	·	-24.8%
COCCCNC(=S)N1CCN(S(C)(=O)=O)CC1	i	i	-2.3%	9.9%	-2.7%	2.0%
SMILES	KB-3-1 tox	KB-V1 MDR tox	HT1080-NT tox	TDP1 cell noCPT	HT1080 IDH1KD tx	DT40 TDP1 CPT
C=CCn1c(SC(C)C(N)=O)nc2sc(CC)cc2c1=O (centres undefined)	i	i	-9.6%	?	-10.4%	-1.6%
COc1cc(OC)cc(C(=O)NCC(=O)NC(C)c2ccccc2)c1 (centres undefined)	i	i	0.4%	-0.3%	-3.2%	-10.2%
COc1ccc(CCNC(=O)c2ccc(Cl)c(S(=O)(=O)N3CCCC3)c2)cc1	i	i	-0.3%	23.1µM*	-27.1%	18.4µM*
CCN(Cc1ccccc1)c1ncnc2c1nnn2C	i	i	·	-21.3%	·	-9.8%
COc1cc(NC(=O)c2cccs2)c(OC)cc1NC(=O)c1ccco1	i	?	3.9%	-18.2%	-3.3%	-11.4%
COc1ccc(OCc2cc(C(=O)NCCN3CCCc4ccccc43)no2)c(Cl)c1	i	?	-12.8%	18.4µM*	-11.3%	14.6µM*
Oc1ccc(C=NNC(=S)Nc2ccc(F)cc2)c(O)c1	?	i	?	?	18.4µM*	-104.2%
COc1cccc(CNC(=O)[C@@H]2CCCN2C(=O)[C@H]2CCCCN2C(=O)c2ccccc2C)c1	i	i	10.5%	1.4%	-0.9%	0.3%
Cc1ccc(-c2nnc(Oc3ccc(NC(=O)c4ccccc4)cc3)c3ccccc23)cc1	?	?	14.9%	?	3.4%	?
CCN(c1ccccc1)c1cc(C)nc2ncnn12	i	i	0.8%	1.5%	4.3%	3.5%
C/C=C/C1=CC(=O)C[C@H](c2ccc(Cl)cc2)C1	i	i	0.0%	?	7.7%	?
CC(=O)Nc1cccc(-c2ccnc3c2CC(C(=O)Nc2cccc(NS(C)(=O)=O)c2)O3)c1 (centres undefined)	i	i	-0.6%	-28.1%	5.2%	-18.4%
COCCNC(=O)C1(C)CCN(C(=O)c2ccc3c(c2)C(C)(C)CCC3(C)C)C1 (centres undefined)	i	i	2.4%	25.9µM*	2.0%	?
COCCNC(=O)C1CCCN(C(=O)Cc2ccc(F)cc2)CC1 (centres undefined)	i	i	?	20.0%	26.0%	-2.1%
COc1ccccc1-c1c(C(F)(F)F)oc2cc(OC(=O)c3cccc([N+](=O)[O-])c3C)ccc2c1=O	?	i	0.4%	23.1µM*	?	20.6µM*
Cc1nc(CNS(=O)(=O)c2ccc3c(c2)CCCC3)cs1	i	i	-6.7%	?	5.2%	16.4µM*
S=C(c1cn(CCOc2ccccc2)c2ccccc12)N1CCCC1	?	?	?	20µM*	?	17.8µM*

Source: PubChem BioAssay
